IL1B secr inh: qHTS for Inhibitors of Inflammasome Signaling: IL-1-beta AlphaLISA Primary Screen; THP-1 LPS/ATP IL-1B secretion, AlphaLISA, 16 h; stronger effect = lower value; activity change, % at 57.5 µM; 360,000 compounds, 4.7% hits; AID 743279, 2014; in the data active means activity change below about -50%; inconclusive means mostly about -30% to -49%
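THP-1 cells pretreated 1 hr with compounds (up to 57.5 uM final), then stimulated with LPS (250 ng/mL final) plus ATP (1.25 mM final); secreted IL-1B measured by AlphaLISA after 16 hr, decreased signal indicating inhibition.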
MCF10A rerep: A quantitative high throughput screen for small molecules that induce DNA re-replication in MCF 10a normal breast cells; MCF 10A DNA re-replication, Hoechst nuclear intensity, 48 h; Potency, µM (series often up to 46.1 µM), most hits filed as activators; 350,000 compounds, 2.9% hits; further: nearly all actives have a fitted effect of over 50% in size
SW480 rerep: A quantitative high throughput screen for small molecules that induce DNA re-replication in SW480 colon adenocarcinoma cells; 340,000 compounds, 1.8% hits; Potency, µM (top dose mostly 46.1 µM), hits mostly activators; AID 624297, 2012; SW480 DNA re-replication, Hoechst DNA content imaging, 48 h; further: nearly all actives have a fitted effect of over 55% in size
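Image-based DNA-content assay: after two days of treatment, nuclei were labelled with the DNA dye Hoechst and imaged, and hits were compounds raising the count of nuclei showing high fluorescence intensity.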
VP16 counter: VP16 counterscreen qHTS for inhibitors of ROR gamma transcriptional activity; 310,000 compounds, 3.5% hits; Potency, µM (top dose mostly 53.6 µM), actives largely listed as inhibitors; Drosophila S2 Gal4-VP16 UAS-luciferase, luminescence, 20 h;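 further: Gal4-VP16 expression switched on by copper sulfate through the metallothionein promoter; nearly all actives have a fitted effect of over 50% in size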
RORg inh: qHTS for inhibitors of ROR gamma transcriptional activity; Drosophila S2 Gal4-RORgamma UAS-luciferase reporter, 20 h; Potency, µM (highest dose often 53.6 µM), hits mostly inhibitors; Nuclear receptor ROR-gamma (Mus musculus), P51450; 310,000 compounds, 5.4% hits; further: nearly all actives have a fitted effect of over 60% in size
Target sequence (P51450 whole entry, looked up, the tested form may be a part): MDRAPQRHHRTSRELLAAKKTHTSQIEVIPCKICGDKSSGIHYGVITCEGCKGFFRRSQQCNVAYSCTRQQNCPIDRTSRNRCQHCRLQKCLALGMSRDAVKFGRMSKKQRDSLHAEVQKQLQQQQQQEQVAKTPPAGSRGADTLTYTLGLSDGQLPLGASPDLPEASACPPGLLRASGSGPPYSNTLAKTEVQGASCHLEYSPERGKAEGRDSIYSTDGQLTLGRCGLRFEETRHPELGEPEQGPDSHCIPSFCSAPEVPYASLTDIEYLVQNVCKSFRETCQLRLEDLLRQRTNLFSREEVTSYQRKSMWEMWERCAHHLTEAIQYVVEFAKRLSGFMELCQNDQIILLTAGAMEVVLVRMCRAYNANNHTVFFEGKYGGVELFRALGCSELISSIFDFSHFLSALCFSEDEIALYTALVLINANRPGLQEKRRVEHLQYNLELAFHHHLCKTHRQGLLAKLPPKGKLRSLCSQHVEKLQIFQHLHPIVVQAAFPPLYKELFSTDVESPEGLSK
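Read-out: Photinus luciferase luminescence; inhibitors lower reporter signal. Insect Schneider cells with Gal4-ROR gamma fusion under metallothionein promoter, UAS reporter; 700 uM final copper sulfate induction, 20 hr, ambient temperature.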
Each line names hits and unclear results; the compound was inactive in the other large screens. Only some compounds are listed: those with a hit (about 11% of all), similar ones and a draw of the others. Unless noted, the call rests on the fitted dose curve; in most records, active means well fitted curve in the direction sought with a large enough effect; inconclusive means small, poorly fitted or top-dose-only effect, or another doubt; inactive means no such curve, though single readings can be large; an effect the other way counts as inactive or inconclusive.

CCC(c1nnc(SCC(=O)Nc2nnc(-c3ccccc3)o2)o1)N(C)C (centres undefined)	VP16 counter inconclusive, RORg inh 12.6µM
Cc1ccc(C)c(C(=O)CCC(=O)NNC(=O)c2cccs2)c1	none (no result: VP16 counter, RORg inh)
N[C@H]1CONC1=O	none (no result: VP16 counter, RORg inh)
Cc1cc(Cl)ccc1NC(=S)N1CCN(Cc2ccccc2)CC1	VP16 counter 12.6µM, RORg inh 11.2µM
C=CCn1c(-c2sccc2C)n[nH]c1=S	VP16 counter inconclusive, RORg inh 10µM
c1cncc(-c2nnc(SCc3nc4ccccc4[nH]3)o2)c1	RORg inh inconclusive
CC(C)CN1CCCC2(CCN(C(=O)c3cccn3C)CC2)C1	none (no result: IL1B secr inh, MCF10A rerep, SW480 rerep)
C=CCc1cccc(/C=N/NC(=O)c2ccc3nc[nH]c3c2)c1O	MCF10A rerep 21µM, SW480 rerep inconclusive, VP16 counter inconclusive, RORg inh inconclusive
COc1ccc(CNC(=S)Nc2ccc(Br)cc2)cc1	VP16 counter 11µM, RORg inh 10µM
CN(C)c1ccc(-c2ccnc3c2CC(C)(C(=O)Nc2ccc(F)c(Cl)c2)O3)cc1 (centres undefined)	none (no result: MCF10A rerep, SW480 rerep, VP16 counter, RORg inh)
COc1ccc(CN(C)C(=O)C2CCN(C(=O)Nc3ccccc3)CC2)cc1	none (no result: VP16 counter, RORg inh)
O=C1c2cc(F)ccc2OC2(CCNCC2)C12CC(c1ccccc1)=NO2 (centres undefined)	IL1B secr inh -53
Cn1c(=O)c2c(nc(NCc3ccco3)n2Cc2ccc(Cl)cc2Cl)n(C)c1=O	VP16 counter 6.3µM, RORg inh inconclusive
O=S(=O)(c1ccccc1)N1CCC[C@@]2(CCN(c3ccccc3)C2)C1	none (no result: IL1B secr inh, MCF10A rerep, SW480 rerep)
COc1cccc(NC(=O)c2cc3c(=O)n4ccccc4nc3n(CC(C)C)c2=N)c1	none
Cc1c(C(=O)N2CCN(c3ncccn3)CC2)oc2c(Cl)cccc12	none (no result: VP16 counter, RORg inh)
COc1cccc(NC(=O)COC(=O)c2c(C)nn(-c3ccccc3)c2C)c1	IL1B secr inh -56.3, MCF10A rerep inconclusive (no result: VP16 counter, RORg inh)
COc1ccc(S(=O)(=O)N2c3cc(Cl)ccc3Oc3nc4ccccc4nc32)cc1	MCF10A rerep 1.03µM, SW480 rerep 2.06µM
COc1ccc(C(C(=O)NC(C)(C)C)n2c(=O)c(-c3cc4ccccc4[nH]3)nc3ccccc32)cc1 (centres undefined)	none (no result: MCF10A rerep, SW480 rerep, VP16 counter, RORg inh)
COc1cccc(Nc2ncc3nc(CCc4ccccc4)c(=O)n(C[C@H]4CCCO4)c3n2)c1	none (no result: IL1B secr inh, MCF10A rerep, SW480 rerep)
COc1ccc(C(O)(CCC(C)C)C(CN2CCOCC2)c2ccc(Cl)cc2)cc1 (centres undefined)	IL1B secr inh -81.4, MCF10A rerep inconclusive, SW480 rerep inconclusive
CCOC(=O)C1CCN(C(=O)C(C)Sc2nnc3ccccn23)CC1 (centres undefined)	none (no result: VP16 counter, RORg inh)
COC(=O)/C=C1\SC(=Nc2ccccc2)NC1=O	IL1B secr inh -65, SW480 rerep inconclusive
O=c1c2c(nc(NCCO)n1CC1CCCCC1)-c1ccccc1CC21CCCC1	IL1B secr inh inconclusive, MCF10A rerep 23.1µM
CCOc1ccccc1C=NN1CCCCCC1	none (no result: VP16 counter, RORg inh)
Cc1cccc(NC(=S)NC2CC3CCCC(C2)N3Cc2cccs2)c1C (centres undefined)	IL1B secr inh -55, VP16 counter inconclusive, RORg inh 2.5µM
CCOC(=O)c1cc(CC)sc1NC(=O)COC(=O)C1CCC1	none
COc1ccc(/C=C/C(=O)N(C)C2CCS(=O)(=O)C2)cc1 (centres undefined)	SW480 rerep inconclusive (no result: VP16 counter, RORg inh)
Cc1cccc(NC(=S)NNC(=S)NC2CCCCC2)c1C	VP16 counter inconclusive, RORg inh 12.6µM
Cc1cccc(Cc2c(C)nc3c(C(=O)NCc4ccco4)cnn3c2C)c1	IL1B secr inh -78, MCF10A rerep inconclusive, SW480 rerep inconclusive, VP16 counter inconclusive
CC(=O)c1c(C)[nH]c(C(=O)Nc2cccc(S(=O)(=O)N(C)c3ccccc3)c2)c1C	IL1B secr inh inconclusive, MCF10A rerep 23µM, SW480 rerep 23µM
Nc1nc(-c2ccccc2)c(-c2ccccc2)s1	none
O=C(c1sccc1Cl)N1CCN(Cc2ccc3c(c2)OCO3)CC1	IL1B secr inh -81, MCF10A rerep inconclusive
CNC(=S)N1CCN(c2ccc(Cl)c(Cl)c2)CC1	IL1B secr inh -58.1
CCOc1ccc(CN2CCNC(=O)C2CC(=O)NCCc2ccccn2)cc1 (centres undefined)	none
CCOc1cc(/C=C(\C#N)C(N)=O)cc(CSc2ccccc2)c1O	RORg inh inconclusive (no result: IL1B secr inh, MCF10A rerep, SW480 rerep)
CCC(C)[C@H](NC(=O)N1CCn2c1nc1ccccc12)C(=O)NCCc1ccc(OC)c(OC)c1 (some centres undefined)	none
Cn1c(C(=O)NCCCN2CCCCCC2)cc2c(=O)n(C)c3ccccc3c21	none
COc1ccc(N2CCC(CNC(=O)Nc3ccccc3)C2)cc1 (centres undefined)	none
c1ccc(C[C@H]2CN=C(Nc3ccccc3)N2CC2CCCCCC2)cc1	SW480 rerep inconclusive (no result: VP16 counter, RORg inh)
CCOc1ccc2oc(C(=O)NC3CCN(Cc4ccccc4)CC3)c(C)c2c1	IL1B secr inh -64, MCF10A rerep inconclusive
CCOC(=O)C1=C(C)N=c2s/c(=C\c3ccc(OCC(=O)O)cc3)c(=O)n2C1c1ccc(OC(C)C)cc1 (centres undefined)	MCF10A rerep 15µM
Cc1cc(C(=O)COC(=O)c2ccc[nH]c2=O)c(C)n1-c1ccc(F)cc1	VP16 counter 7.1µM, RORg inh 10µM
S=C(NCCc1ccncc1)Nc1cccc2ccccc12	VP16 counter inconclusive, RORg inh 10µM
CC1CCCN(S(=O)(=O)c2ccc(C(=O)Nc3sc4c(c3C(N)=O)CCN(C)C4)cc2)C1 (centres undefined)	IL1B secr inh -98, MCF10A rerep inconclusive, SW480 rerep inconclusive, VP16 counter inconclusive, RORg inh inconclusive
CCOC(=O)c1cc2c(=O)n3ccccc3nc2n(CC2CCCO2)c1=NC(C)=O (centres undefined)	MCF10A rerep inconclusive, SW480 rerep inconclusive, RORg inh inconclusive
COc1ccc(C(=O)Nc2nc3ccccc3s2)cc1OC	IL1B secr inh -87.5, VP16 counter inconclusive
CC(C)(Oc1ccc(Cl)cc1)C(=O)NCCN1C(=O)S/C(=C/c2cccnc2)C1=O	IL1B secr inh -91, MCF10A rerep inconclusive, VP16 counter inconclusive
